# In PubChem BioAssay (NCI):
# About 79,000 compounds went through this panel and 15% of them were active in at least one assay; those are over-represented in the sample as a whole. Unmarked numbers belong to inactive results. Active and inactive are the calls of the source. Rule as the data show it: active = growth inhibition above about 70%; inactive = the rest.
# Legend:
# [1] = NCI Yeast Anticancer Drug Screen. Data for the rad52 strain (AID 147);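 also: 0% = growth of vehicle-treated control cultures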; details: S. cerevisiae rad52 mutant growth inhibition, active compounds read high
# Outline: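 Genetically altered yeast (DNA damage repair defect) treated with compound; inhibition calculated relative to vehicle.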
# [2] = NCI Yeast Anticancer Drug Screen. Data for the wt1 strain (AID 149);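 also: 0% = growth of vehicle-treated wt1 cultures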; details: S. cerevisiae wt1 strain (SPY 50644) growth inhibition, active compounds read high
# Outline: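 Growth inhibition read against vehicle controls after compound exposure of the wt1 yeast strain.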
# [3] = NCI Yeast Anticancer Drug Screen. Data for the rad50EPP+ strain (AID 151);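 also: 0% = growth of vehicle-treated control cultures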; details: S. cerevisiae rad50 mutant strain, active compounds read high
# Outline: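 Strain rad50EPP+; compound exposure; % growth inhibition vs vehicle.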
# [4] = NCI Yeast Anticancer Drug Screen. Data for the mgt1 strain (AID 153); details: S. cerevisiae mgt1 mutant growth inhibition, active compounds read high
# Outline: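 Read-out: yeast growth inhibition vs vehicle control. Strain mgt1, drawn from a panel altered in DNA damage repair or cell cycle control.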
# [5] = NCI Yeast Anticancer Drug Screen. Data for the rad50 strain (AID 155);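 also: 0% = growth of vehicle-only cultures of the same strain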; details: S. cerevisiae rad50 strain growth inhibition, active compounds read high
# Outline: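 Readout: growth inhibition relative to vehicle-treated cultures. Compound exposure was carried out in a genetically defined yeast strain deficient in DNA damage repair.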
# [6] = NCI Yeast Anticancer Drug Screen. Data for the mec2-1 strain (AID 157); details: S. cerevisiae mec2-1 strain, active compounds read high
# Outline: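 Cells of the genetically defined mec2-1 yeast strain are incubated with test compound. Inhibition of growth is calculated against vehicle-treated controls.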
# [7] = NCI Yeast Anticancer Drug Screen. Data for the rad14 strain (AID 159);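 also: 0% = growth of vehicle-treated control cultures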; details: S. cerevisiae rad14 strain growth inhibition, active compounds read high
# Outline: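 Growth inhibition vs vehicle controls; genetically altered yeast strain (DNA damage repair defect) treated with test compounds.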
# [8] = NCI Yeast Anticancer Drug Screen. Data for the sgs1 mgt1 strain (AID 161);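 also: 0% = growth of cultures given vehicle only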; details: S. cerevisiae sgs1 mgt1 strain, active compounds read high
# Outline: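 Mutant yeast exposed to compound; growth scored against vehicle-only wells.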
# [9] = NCI Yeast Anticancer Drug Screen. Data for the cln2 rad14 strain (AID 165);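 also: 0% = growth equal to vehicle treated cultures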; details: S. cerevisiae cln2 rad14 strain, active compounds read high
# Outline: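 The screen exposed genetically defined yeast (cln2 rad14) to test compounds and scored growth inhibition relative to vehicle-treated controls.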
# [10] = NCI Yeast Anticancer Drug Screen. Data for the bub3 strain (AID 167); details: S. cerevisiae bub3 mutant strain, active compounds read high
# Outline: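 Readout: yeast growth inhibition, expressed relative to vehicle-only wells. The test organism is a mutant strain from a panel with lesions in DNA repair or checkpoint genes.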
# [11] = NCI Yeast Anticancer Drug Screen. Data for the wt2 strain (AID 169);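 also: 0% = growth of vehicle-treated yeast cultures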; details: S. cerevisiae wt2 strain growth inhibition, active compounds read high
# Outline: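 Steps: yeast strain treated with compound; growth recorded; inhibition calculated relative to cultures given vehicle alone.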
# [12] = NCI Yeast Anticancer Drug Screen. Data for the mlh1 strain (AID 171);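 also: 0% = growth of vehicle-treated control cultures of the same strain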; details: S. cerevisiae mlh1 strain growth inhibition, active compounds read high
# Outline: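 Yeast screen: mutant strain plus compound, growth scored against vehicle control wells.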
# [13] = NCI Yeast Anticancer Drug Screen. Data for the sgs1 strain (AID 173);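 also: 0% = growth of vehicle-only control cultures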; details: S. cerevisiae sgs1 mutant, active compounds read high
# Outline: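 Inhibition of yeast growth served as the measure. The mutant strain was treated with each compound, and growth was normalised to cultures receiving vehicle alone.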
# [14] = NCI Yeast Anticancer Drug Screen. Data for the mlh1 rad18 strain (AID 175); details: S. cerevisiae mlh1 rad18 strain growth inhibition, active compounds read high
# Outline: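 Compound-treated yeast growth, normalised to vehicle controls. Strain bears defined DNA repair mutations.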
# [15] = NCI Yeast Anticancer Drug Screen. Data for the rad18 strain (AID 177); details: S. cerevisiae rad18 mutant growth inhibition, active compounds read high
# Outline: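 Inhibition values reflect reduced yeast growth compared with vehicle-treated controls, using a strain engineered with a DNA damage repair defect.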
# [16] = NCI Yeast Anticancer Drug Screen. Data for the CLN2oe strain (AID 163);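 also: 0% = growth of vehicle-only control cultures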; details: S. cerevisiae CLN2oe strain, active compounds read high
# Outline: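 Strain altered in cell-cycle control, incubated with compound; growth compared to solvent-treated controls.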
# [17] = at 5.0 µM (retest, dose inferred, filed as 0.5)
# [18] = at 50.0 µM (retest, dose inferred, filed as 5.0)
smiles,measurement,setting,value
Cc1cc(O)c2c(c1O)C(=O)C13C(=C2O)C(=O)C2C(O)C1C1C(O)C3C(=O)C3=C(O)c4c(O)cc(C)c(O)c4C(=O)C321 (stereo unspecified),growth inhibition,[1]; at 1.2 µM,28%
same,growth inhibition,[1]; at 3.7 µM,39%
same,growth inhibition,[1]; at 11.0 µM,58%
same,growth inhibition,[1]; at 33.0 µM,89% (active)
same,growth inhibition,[1]; at 100.0 µM,90% (active)
same,growth inhibition,[2]; at 1.2 µM,-7%
same,growth inhibition,[2]; at 3.7 µM,2%
same,growth inhibition,[2]; at 11.0 µM,38%
same,growth inhibition,[2]; at 33.0 µM,80% (active)
same,growth inhibition,[2]; at 100.0 µM,85% (active)
same,growth inhibition,[3]; at 1.2 µM,4%
same,growth inhibition,[3]; at 3.7 µM,3%
same,growth inhibition,[3]; at 11.0 µM,-4%
same,growth inhibition,[3]; at 33.0 µM,1%
same,growth inhibition,[3]; at 100.0 µM,-38%
same,growth inhibition,[4]; at 1.2 µM,5%
same,growth inhibition,[4]; at 3.7 µM,26%
same,growth inhibition,[4]; at 11.0 µM,61%
same,growth inhibition,[4]; at 33.0 µM,86% (active)
same,growth inhibition,[4]; at 100.0 µM,82% (active)
same,growth inhibition,[5]; at 1.2 µM,29%
same,growth inhibition,[5]; at 3.7 µM,37%
same,growth inhibition,[5]; [17],12%
same,growth inhibition,[5]; at 11.0 µM,51%
same,growth inhibition,[5]; at 33.0 µM,79% (active)
same,growth inhibition,[5]; [18],84% (active)
same,growth inhibition,[5]; at 50.0 µM,77.3% (active)
same,growth inhibition,[5]; at 100.0 µM,80% (active)
same,growth inhibition,[6]; at 1.2 µM,19%
same,growth inhibition,[6]; at 3.7 µM,34%
same,growth inhibition,[6]; [17],75% (active)
same,growth inhibition,[6]; at 11.0 µM,76% (active)
same,growth inhibition,[6]; at 33.0 µM,86% (active)
same,growth inhibition,[6]; [18],93% (active)
same,growth inhibition,[6]; at 50.0 µM,85.3% (active)
same,growth inhibition,[6]; at 100.0 µM,83% (active)
same,growth inhibition,[7]; at 1.2 µM,-6%
same,growth inhibition,[7]; at 3.7 µM,9%
same,growth inhibition,[7]; at 11.0 µM,52%
same,growth inhibition,[7]; at 33.0 µM,77% (active)
same,growth inhibition,[7]; at 100.0 µM,80% (active)
same,growth inhibition,[8]; [17],37%
same,growth inhibition,[8]; [18],86% (active)
same,growth inhibition,[8]; at 50.0 µM,79.2% (active)
same,growth inhibition,[9]; [17],28%
same,growth inhibition,[9]; [18],91% (active)
same,growth inhibition,[9]; at 50.0 µM,29.8%
same,growth inhibition,[10]; at 1.2 µM,-5%
same,growth inhibition,[10]; at 3.7 µM,4%
same,growth inhibition,[10]; [17],59%
same,growth inhibition,[10]; at 11.0 µM,27%
same,growth inhibition,[10]; at 33.0 µM,82% (active)
same,growth inhibition,[10]; [18],87% (active)
same,growth inhibition,[10]; at 50.0 µM,77% (active)
same,growth inhibition,[10]; at 100.0 µM,84% (active)
same,growth inhibition,[11]; at 1.2 µM,12%
same,growth inhibition,[11]; at 3.7 µM,26%
same,growth inhibition,[11]; at 11.0 µM,52%
same,growth inhibition,[11]; at 33.0 µM,87% (active)
same,growth inhibition,[11]; at 100.0 µM,85% (active)
same,growth inhibition,[12]; at 1.2 µM,18%
same,growth inhibition,[12]; at 3.7 µM,15%
same,growth inhibition,[12]; at 11.0 µM,43%
same,growth inhibition,[12]; at 33.0 µM,79% (active)
same,growth inhibition,[12]; at 100.0 µM,83% (active)
same,growth inhibition,[13]; at 1.2 µM,29%
same,growth inhibition,[13]; at 3.7 µM,31%
same,growth inhibition,[13]; at 11.0 µM,54%
same,growth inhibition,[13]; at 33.0 µM,80% (active)
same,growth inhibition,[13]; at 100.0 µM,80% (active)
same,growth inhibition,[14]; [17],58%
same,growth inhibition,[14]; [18],86% (active)
same,growth inhibition,[14]; at 50.0 µM,63.4%
same,growth inhibition,[15]; at 1.2 µM,-3%
same,growth inhibition,[15]; at 3.7 µM,-4%
same,growth inhibition,[15]; at 11.0 µM,15%
same,growth inhibition,[15]; at 33.0 µM,73% (active)
same,growth inhibition,[15]; at 100.0 µM,84% (active)
O=C1c2ccccc2CCC1(Br)Br,growth inhibition,[1]; at 1.2 µM,11%
same,growth inhibition,[1]; at 3.7 µM,27%
same,growth inhibition,[1]; at 11.0 µM,81% (active)
same,growth inhibition,[1]; at 33.0 µM,99% (active)
same,growth inhibition,[1]; at 100.0 µM,99% (active)
same,growth inhibition,[2]; at 1.2 µM,1%
same,growth inhibition,[2]; at 3.7 µM,11%
same,growth inhibition,[2]; at 11.0 µM,36%
same,growth inhibition,[2]; at 33.0 µM,99% (active)
same,growth inhibition,[2]; at 100.0 µM,99% (active)
same,growth inhibition,[3]; at 1.2 µM,55%
same,growth inhibition,[3]; at 3.7 µM,82% (active)
same,growth inhibition,[3]; at 11.0 µM,97% (active)
same,growth inhibition,[3]; at 33.0 µM,99% (active)
same,growth inhibition,[3]; at 100.0 µM,99% (active)
same,growth inhibition,[4]; at 1.2 µM,2%
same,growth inhibition,[4]; at 3.7 µM,11%
same,growth inhibition,[4]; at 11.0 µM,53%
same,growth inhibition,[4]; at 33.0 µM,99% (active)
same,growth inhibition,[4]; at 100.0 µM,99% (active)
same,growth inhibition,[5]; at 1.2 µM,11%
same,growth inhibition,[5]; at 3.7 µM,22%
same,growth inhibition,[5]; [17],50%
same,growth inhibition,[5]; at 11.0 µM,69%
same,growth inhibition,[5]; at 33.0 µM,99% (active)
same,growth inhibition,[5]; [18],99% (active)
same,growth inhibition,[5]; at 50.0 µM,99.2% (active)
same,growth inhibition,[5]; at 100.0 µM,99% (active)
same,growth inhibition,[6]; at 1.2 µM,9%
same,growth inhibition,[6]; at 3.7 µM,21%
same,growth inhibition,[6]; [17],21%
same,growth inhibition,[6]; at 11.0 µM,76% (active)
same,growth inhibition,[6]; at 33.0 µM,99% (active)
same,growth inhibition,[6]; [18],100% (active)
same,growth inhibition,[6]; at 50.0 µM,99.3% (active)
same,growth inhibition,[6]; at 100.0 µM,99% (active)
same,growth inhibition,[7]; at 1.2 µM,7%
same,growth inhibition,[7]; at 3.7 µM,14%
same,growth inhibition,[7]; at 11.0 µM,51%
same,growth inhibition,[7]; at 33.0 µM,99% (active)
same,growth inhibition,[7]; at 100.0 µM,99% (active)
same,growth inhibition,[8]; [17],63%
same,growth inhibition,[8]; [18],99% (active)
same,growth inhibition,[8]; at 50.0 µM,99.2% (active)
same,growth inhibition,[16]; at 1.2 µM,9%
same,growth inhibition,[16]; at 3.7 µM,13%
same,growth inhibition,[16]; at 11.0 µM,93% (active)
same,growth inhibition,[16]; at 33.0 µM,99% (active)
same,growth inhibition,[16]; at 100.0 µM,99% (active)
same,growth inhibition,[9]; [17],18%
same,growth inhibition,[9]; [18],100% (active)
same,growth inhibition,[9]; at 50.0 µM,99.4% (active)
same,growth inhibition,[10]; at 1.2 µM,1%
same,growth inhibition,[10]; at 3.7 µM,15%
same,growth inhibition,[10]; [17],61%
same,growth inhibition,[10]; at 11.0 µM,74% (active)
same,growth inhibition,[10]; at 33.0 µM,99% (active)
same,growth inhibition,[10]; [18],99% (active)
same,growth inhibition,[10]; at 50.0 µM,99.2% (active)
same,growth inhibition,[10]; at 100.0 µM,99% (active)
same,growth inhibition,[11]; at 1.2 µM,5%
same,growth inhibition,[11]; at 3.7 µM,13%
same,growth inhibition,[11]; at 11.0 µM,62%
same,growth inhibition,[11]; at 33.0 µM,99% (active)
same,growth inhibition,[11]; at 100.0 µM,99% (active)
same,growth inhibition,[12]; at 1.2 µM,7%
same,growth inhibition,[12]; at 3.7 µM,13%
same,growth inhibition,[12]; at 11.0 µM,72% (active)
same,growth inhibition,[12]; at 33.0 µM,99% (active)
same,growth inhibition,[12]; at 100.0 µM,99% (active)
same,growth inhibition,[13]; at 1.2 µM,13%
same,growth inhibition,[13]; at 3.7 µM,23%
same,growth inhibition,[13]; at 11.0 µM,76% (active)
same,growth inhibition,[13]; at 33.0 µM,99% (active)
same,growth inhibition,[13]; at 100.0 µM,99% (active)
same,growth inhibition,[14]; [17],85% (active)
same,growth inhibition,[14]; [18],99% (active)
same,growth inhibition,[14]; at 50.0 µM,99.3% (active)
same,growth inhibition,[15]; at 1.2 µM,13%
same,growth inhibition,[15]; at 3.7 µM,23%
same,growth inhibition,[15]; at 11.0 µM,75% (active)
same,growth inhibition,[15]; at 33.0 µM,99% (active)
same,growth inhibition,[15]; at 100.0 µM,99% (active)
